Reference: the supplement of paper PMC10849652
The full data set covers some 7,900 targets. This sample favours those with a hit. About 0.6% of all pairs of compound and target were hits.

Assays:
Test in all cases: log2 fold change, soluble protein after heating vs DMSO (PISA); higher = thermal stabilisation; K562 cells, 10 uM, 30 min; active = over 0.2 and 3.5 SD of the protein, either way, in both replicates (recomputed)
[1] = compound: C1COCCN1CCN2C3=CC=CC=C3N=C2NC(=O)C4=CC(=CC=C4)[N+](=O)[O-] [IRAK-1-4 Inhibitor I]
Outline: (§1)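 Soluble protein was quantified by TMTpro 16plex LC-MS/MS after channel sums were equalised. It was obtained as the supernatant after 21,000xg for 90 min from pooled aliquots of K562 cells (2×10^6 cells/mL, 10 μM compound, 30 min) heated for 3 min across 48°C-58°C and extracted in PBS with 0.5% NP-40 at 4°C. Thermal stability values are relative to control samples and come from duplicates. They are given as log2 fold changes.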

[2] = compound: C=CC(=O)N1CCC[C@@H](n2nc(-c3ccc(Oc4ccccc4)cc3)c3c(N)ncnc32)C1 [ibrutinib]
Outline: as §1

[3] = compound: CC(=O)c1cnc2ccc(-c3cc(Cl)c(O)c(Cl)c3)nc2c1N[C@H]1CC[C@H](CN(C)C)CC1
Outline: as §1

[4] = compound: CC(C)(C)Cn1c(N)nc2ccc(-c3[nH]c(C(C)(C)C)nc3-c3ccc(F)cc3)nc21 [ralimetinib]
Outline: as §1

[5] = compound: CC(C)(O)CC(=O)NCCn1ccc2ncnc(Nc3ccc(Oc4cccc(C(F)(F)F)c4)c(Cl)c3)c21
Outline: as §1

[6] = compound: CC(C)C1=C2N=C(C=C(N2N=C1)NCC3=CC=CC=C3)NCCCCCCN
Outline: as §1

[7] = compound: CC(C)C[C@@H](C=O)NC(=O)[C@H](CC(C)C)NC(=O)[C@H](CC(C)C)NC(=O)OCc1ccccc1
Outline: as §1

[8] = compound: CC(C)N(C[C@H]1O[C@@H](n2cnc3c(N)ncnc32)[C@H](O)[C@@H]1O)[C@H]1C[C@@H](CCc2nc3cc(C(C)(C)C)ccc3[nH]2)C1 [pinometostat]
Outline: as §1

[9] = compound: CC1=C(C(CC(=O)N1)C2=CC=C(C=C2)C(F)(F)F)C(=O)NC3=C(C=C4C(=C3)C=NN4)F
Outline: as §1

[10] = compound: CC1=C(C2=C(C=C1)C(=O)C3=CC=CC=C3N2CCCN)C
Outline: as §1

[11] = compound: CC1=C(C=C(C=C1)NC(=O)C2=CC(=CC=C2)C(C)(C)C#N)NC3=CC4=C(C=C3)N=CN(C4=O)C
Outline: as §1

[12] = compound: CC1=C(C=C(C=C1)NC(=O)C2=CC(=CC=C2)N(C)C)NC(=O)C3=CC=C(C=C3)O
Outline: as §1

[13] = compound: CC1=CC=C(C=C1)SC2=C3C=C(SC3=CN=C2)C(=O)N
Outline: as §1

[14] = compound: CC1=NC(=CC=C1)C2=C(N=C(N2)C(C)(C)C)C3=CC4=NC=CN=C4C=C3
Outline: as §1

[15] = compound: CCCCN(Cc1ccc(C(=O)NO)cc1)C(=O)Nc1ccccc1 [Nexturastat A]
Outline: as §1

[16] = compound: CCCS(=O)(=O)Nc1ccc(F)c(C(=O)c2c[nH]c3ncc(-c4ccc(Cl)cc4)cc23)c1F [vemurafenib]
Outline: as §1

[17] = compound: CCCS(=O)(=O)Nc1ccc(F)c(C(=O)c2c[nH]c3ncc(Cl)cc23)c1F
Outline: as §1

[18] = compound: CCCc1cc(C)[nH]c(=O)c1CNC(=O)c1cc(-c2ccnc(N3CCN(C)CC3)c2)cc2c1cnn2C(C)C
Outline: as §1

[19] = compound: CCN(CC)Cc1ccc2cc(COC(=O)Nc3ccc(C(=O)NO)cc3)ccc2c1 [givinostat]
Outline: as §1

[20] = compound: CCN(CCCOc1ccc2c(Nc3cc(CC(=O)Nc4cccc(F)c4)[nH]n3)ncnc2c1)CCOP(=O)(O)O [barasertib]
Outline: as §1

Measured: log2 fold change

ADH5 (UniProt P11766)
Sequence of UniProt P11766 (P11766 whole entry, looked up): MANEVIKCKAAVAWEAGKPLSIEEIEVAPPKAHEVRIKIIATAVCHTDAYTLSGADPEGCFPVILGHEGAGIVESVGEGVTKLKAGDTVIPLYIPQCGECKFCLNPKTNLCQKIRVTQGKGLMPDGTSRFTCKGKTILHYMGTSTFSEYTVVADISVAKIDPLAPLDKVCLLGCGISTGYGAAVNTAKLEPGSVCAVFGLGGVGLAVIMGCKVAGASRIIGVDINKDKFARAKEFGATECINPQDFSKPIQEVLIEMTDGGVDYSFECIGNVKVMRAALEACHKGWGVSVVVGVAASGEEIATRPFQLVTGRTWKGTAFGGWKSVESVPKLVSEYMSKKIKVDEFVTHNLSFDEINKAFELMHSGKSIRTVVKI
inactive: [1] 0.038 | [2] 0.011 | [3] 0.014 | [4] -0.097 | [5] -0.02 | [6] 0.05 | [7] -0.041 | [8] -0.05 | [9] 0.01 | [10] 0.019 | [11] 0.004 | [12] 0.008 | [13] 0.043 | [14] 0.009 | [15] -0.103 | [16] -0.007 | [17] 0.008 | [18] -0.046 | [19] -0.01 | [20] -0.023

ABCC5 (UniProt O15440)
inactive: [1] -0.035 | [2] -0.082 | [3] 0 | [4] 0.001 | [5] -0.121 | [6] 0.119 | [7] 0.046 | [8] 0.086 | [9] 0.038 | [10] 0.116 | [11] 0.107 | [12] -0.033 | [13] 0.035 | [14] -0.073 | [15] 0.007 | [16] -0.183 | [17] -0.031 | [18] 0.1 | [19] 0.028 | [20] 0.026

BECN1 (UniProt Q14457)
Sequence of UniProt Q14457 (Q14457 whole entry, looked up): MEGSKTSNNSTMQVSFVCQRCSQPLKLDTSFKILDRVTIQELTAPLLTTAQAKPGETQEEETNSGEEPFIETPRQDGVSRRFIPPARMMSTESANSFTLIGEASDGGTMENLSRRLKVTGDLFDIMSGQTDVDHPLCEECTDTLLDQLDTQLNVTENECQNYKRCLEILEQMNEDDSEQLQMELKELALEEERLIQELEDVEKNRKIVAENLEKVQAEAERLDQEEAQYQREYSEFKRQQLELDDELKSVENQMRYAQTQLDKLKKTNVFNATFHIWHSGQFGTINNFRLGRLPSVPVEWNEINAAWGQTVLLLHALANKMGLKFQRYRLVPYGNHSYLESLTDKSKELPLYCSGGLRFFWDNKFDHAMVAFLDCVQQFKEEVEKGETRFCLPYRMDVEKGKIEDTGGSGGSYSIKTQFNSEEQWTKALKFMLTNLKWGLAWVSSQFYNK
inactive: [1] -0.003 | [2] -0.018 | [3] 0.003 | [4] -0.004 | [5] -0.011 | [6] -0.031 | [7] -0.015 | [8] -0.032 | [9] -0.058 | [10] 0.084 | [11] -0.04 | [12] 0.029 | [13] 0 | [14] 0.04 | [15] 0.015 | [16] 0.055 | [17] -0.01 | [18] -0.024 | [19] -0.018 | [20] -0.012

AIP (UniProt O00170)
Sequence of UniProt O00170 (O00170 whole entry, looked up): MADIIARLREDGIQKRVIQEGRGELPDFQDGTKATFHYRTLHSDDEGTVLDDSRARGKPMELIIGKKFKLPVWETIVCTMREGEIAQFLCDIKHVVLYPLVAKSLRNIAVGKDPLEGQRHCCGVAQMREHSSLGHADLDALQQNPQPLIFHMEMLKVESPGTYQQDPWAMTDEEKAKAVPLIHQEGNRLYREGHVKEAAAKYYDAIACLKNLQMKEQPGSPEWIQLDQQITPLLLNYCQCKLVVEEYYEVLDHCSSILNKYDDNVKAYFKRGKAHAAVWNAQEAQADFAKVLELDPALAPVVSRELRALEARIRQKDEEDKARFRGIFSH
inactive: [1] 0 | [2] -0.047 | [3] 0.007 | [4] 0.006 | [5] -0.094 | [6] -0.074 | [7] -0.018 | [8] -0.027 | [9] -0.035 | [10] -0.026 | [11] 0.014 | [12] -0.074 | [13] 0.032 | [14] 0.07 | [15] -0.07 | [16] 0.071 | [17] 0.088 | [18] 0.065 | [19] 0.043 | [20] 0.031

ATAD3A isoform 2 (UniProt Q9NVI7)
Sequence of UniProt Q9NVI7 (Q9NVI7 whole entry, looked up): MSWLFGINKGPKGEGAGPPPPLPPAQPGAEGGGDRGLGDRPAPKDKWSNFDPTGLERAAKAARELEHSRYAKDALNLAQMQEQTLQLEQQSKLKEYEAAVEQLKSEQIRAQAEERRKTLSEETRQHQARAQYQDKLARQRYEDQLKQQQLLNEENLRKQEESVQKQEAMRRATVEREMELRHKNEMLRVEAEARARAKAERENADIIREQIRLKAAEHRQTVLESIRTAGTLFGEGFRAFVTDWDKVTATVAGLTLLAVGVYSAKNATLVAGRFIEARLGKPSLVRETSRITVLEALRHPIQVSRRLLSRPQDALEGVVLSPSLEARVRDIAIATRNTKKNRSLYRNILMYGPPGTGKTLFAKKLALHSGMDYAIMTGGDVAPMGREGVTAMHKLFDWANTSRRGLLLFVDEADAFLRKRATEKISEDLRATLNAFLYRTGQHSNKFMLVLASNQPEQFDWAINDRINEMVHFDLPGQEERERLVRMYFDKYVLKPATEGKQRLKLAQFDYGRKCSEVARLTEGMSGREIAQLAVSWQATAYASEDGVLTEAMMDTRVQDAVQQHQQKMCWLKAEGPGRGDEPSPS
active: [6] -0.468
inactive: [1] -0.005 | [2] 0.08 | [3] -0.075 | [4] 0.009 | [5] -0.023 | [7] 0.075 | [8] 0.082 | [9] 0 | [10] 0.096 | [11] -0.04 | [12] 0.005 | [13] 0.007 | [14] 0.017 | [15] 0.207 | [16] 0.033 | [17] 0.052 | [18] 0 | [19] 0.045 | [20] 0.009

ARFGEF1 (UniProt Q9Y6D6)
Sequence of UniProt Q9Y6D6 (Q9Y6D6 whole entry, looked up): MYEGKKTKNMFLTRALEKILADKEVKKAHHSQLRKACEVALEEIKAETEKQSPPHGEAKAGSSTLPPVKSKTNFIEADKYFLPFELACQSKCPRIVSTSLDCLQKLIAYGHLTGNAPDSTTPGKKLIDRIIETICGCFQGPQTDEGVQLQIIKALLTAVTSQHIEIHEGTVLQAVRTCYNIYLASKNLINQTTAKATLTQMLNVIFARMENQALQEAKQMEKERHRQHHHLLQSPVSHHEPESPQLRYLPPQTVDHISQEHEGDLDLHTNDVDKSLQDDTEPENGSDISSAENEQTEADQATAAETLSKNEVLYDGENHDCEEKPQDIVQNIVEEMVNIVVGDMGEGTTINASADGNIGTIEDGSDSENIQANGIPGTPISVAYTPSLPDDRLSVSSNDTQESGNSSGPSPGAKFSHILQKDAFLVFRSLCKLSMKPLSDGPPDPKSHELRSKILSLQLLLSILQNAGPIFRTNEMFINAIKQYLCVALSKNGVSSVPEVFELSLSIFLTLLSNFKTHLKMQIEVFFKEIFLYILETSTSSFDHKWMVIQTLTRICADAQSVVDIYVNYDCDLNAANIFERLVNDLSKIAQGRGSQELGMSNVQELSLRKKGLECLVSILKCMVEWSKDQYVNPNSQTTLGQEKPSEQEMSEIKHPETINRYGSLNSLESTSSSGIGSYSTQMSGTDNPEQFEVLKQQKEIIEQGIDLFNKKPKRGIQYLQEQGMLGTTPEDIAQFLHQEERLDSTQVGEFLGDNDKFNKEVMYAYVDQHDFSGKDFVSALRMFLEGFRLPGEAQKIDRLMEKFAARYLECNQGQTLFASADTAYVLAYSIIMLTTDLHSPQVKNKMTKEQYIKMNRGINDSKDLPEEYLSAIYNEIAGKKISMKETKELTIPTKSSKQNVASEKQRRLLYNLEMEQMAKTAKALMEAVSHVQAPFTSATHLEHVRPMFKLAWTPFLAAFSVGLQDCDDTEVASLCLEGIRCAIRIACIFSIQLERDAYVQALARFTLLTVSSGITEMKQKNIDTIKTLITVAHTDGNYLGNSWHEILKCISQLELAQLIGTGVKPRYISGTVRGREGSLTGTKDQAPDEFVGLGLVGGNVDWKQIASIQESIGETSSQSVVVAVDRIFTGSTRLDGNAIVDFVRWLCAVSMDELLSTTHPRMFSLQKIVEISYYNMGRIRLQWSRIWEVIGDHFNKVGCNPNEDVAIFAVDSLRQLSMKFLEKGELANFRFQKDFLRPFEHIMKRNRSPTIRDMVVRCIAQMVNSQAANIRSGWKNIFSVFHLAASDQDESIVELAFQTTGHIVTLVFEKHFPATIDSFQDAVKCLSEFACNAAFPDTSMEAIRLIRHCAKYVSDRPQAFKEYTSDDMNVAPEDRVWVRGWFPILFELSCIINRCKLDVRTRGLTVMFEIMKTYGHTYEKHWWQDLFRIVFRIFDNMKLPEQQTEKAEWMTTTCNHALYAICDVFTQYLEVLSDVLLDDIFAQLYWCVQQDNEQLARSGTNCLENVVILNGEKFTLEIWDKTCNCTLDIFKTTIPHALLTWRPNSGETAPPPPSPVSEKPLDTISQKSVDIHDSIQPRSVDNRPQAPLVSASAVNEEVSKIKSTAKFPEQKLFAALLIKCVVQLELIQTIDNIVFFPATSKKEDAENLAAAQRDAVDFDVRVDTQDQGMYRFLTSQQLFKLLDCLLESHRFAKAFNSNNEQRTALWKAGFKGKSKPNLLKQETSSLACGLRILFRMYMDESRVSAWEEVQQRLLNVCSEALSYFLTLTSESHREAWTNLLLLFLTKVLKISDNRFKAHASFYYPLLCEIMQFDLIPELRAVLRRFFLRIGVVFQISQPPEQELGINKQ
inactive: [1] 0.016 | [2] -0.061 | [3] 0.036 | [4] 0.132 | [5] -0.018 | [6] 0.051 | [7] -0.019 | [8] 0.001 | [9] -0.065 | [10] 0.07 | [11] -0.03 | [12] -0.013 | [13] -0.014 | [14] 0 | [15] -0.042 | [16] 0.035 | [17] 0.041 | [18] 0.155 | [19] 0.029 | [20] -0.015

AHSA1 (UniProt O95433)
Sequence of UniProt O95433 (O95433 whole entry, looked up): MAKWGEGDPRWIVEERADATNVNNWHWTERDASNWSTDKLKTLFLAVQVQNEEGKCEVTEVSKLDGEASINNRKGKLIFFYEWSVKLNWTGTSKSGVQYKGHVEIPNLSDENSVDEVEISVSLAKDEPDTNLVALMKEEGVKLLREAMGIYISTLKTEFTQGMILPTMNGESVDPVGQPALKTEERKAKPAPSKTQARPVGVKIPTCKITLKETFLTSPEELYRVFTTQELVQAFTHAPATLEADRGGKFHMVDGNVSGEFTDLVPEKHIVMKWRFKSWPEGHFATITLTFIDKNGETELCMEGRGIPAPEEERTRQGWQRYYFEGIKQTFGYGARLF
inactive: [1] 0.002 | [2] -0.043 | [3] -0.007 | [4] 0 | [5] -0.022 | [6] -0.038 | [7] -0.008 | [8] -0.045 | [9] 0.003 | [10] 0 | [11] -0.014 | [12] 0.006 | [13] 0 | [14] 0.062 | [15] -0.019 | [16] 0.029 | [17] 0.036 | [18] -0.024 | [19] -0.015 | [20] 0.027

ACSM3 (UniProt Q53FZ2)
Sequence of UniProt Q53FZ2 (Q53FZ2 whole entry, looked up): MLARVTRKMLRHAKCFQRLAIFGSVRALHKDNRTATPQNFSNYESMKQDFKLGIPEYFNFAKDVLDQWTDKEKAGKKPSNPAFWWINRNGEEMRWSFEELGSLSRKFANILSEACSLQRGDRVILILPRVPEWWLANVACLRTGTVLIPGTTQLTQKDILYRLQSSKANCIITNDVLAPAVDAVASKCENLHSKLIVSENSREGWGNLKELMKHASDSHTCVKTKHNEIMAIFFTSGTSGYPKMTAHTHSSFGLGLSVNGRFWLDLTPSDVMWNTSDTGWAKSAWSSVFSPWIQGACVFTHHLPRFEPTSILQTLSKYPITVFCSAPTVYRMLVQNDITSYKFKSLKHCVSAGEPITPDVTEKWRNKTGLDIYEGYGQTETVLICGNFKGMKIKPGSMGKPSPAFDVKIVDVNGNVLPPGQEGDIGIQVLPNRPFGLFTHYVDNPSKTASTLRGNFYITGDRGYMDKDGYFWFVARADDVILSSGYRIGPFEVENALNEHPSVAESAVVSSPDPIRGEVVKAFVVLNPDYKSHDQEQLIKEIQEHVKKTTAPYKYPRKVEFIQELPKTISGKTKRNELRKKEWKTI
active: [5] -0.397
inactive: [1] 0 | [2] -0.021 | [3] -0.11 | [4] -0.003 | [6] -0.155 | [7] -0.086 | [8] 0.046 | [9] -0.001 | [10] 0.041 | [11] -0.069 | [12] -0.056 | [13] 0.019 | [14] -0.029 | [15] -0.096 | [16] 0.033 | [17] 0.036 | [18] 0.018 | [19] 0.039 | [20] 0.103
